Test results reported in article PMC7862700, “An all-to-all approach to the identification of sequence-specific readers for epigenetic DNA modifications on cytosine”.

Key:
Assay in all cases: DAPPL (digital affinity profiling via proximity ligation, sequencing); 10 mM Tris-HCl pH 7.5, 50 mM NaCl, 1 mM DTT, 4% glycerol, room temperature, 30 min; GST-TFs on glutathione beads, 16-mer random dsDNA library, 0.1% formaldehyde crosslink after washing; high values mean tight binding
FLI1 = biological target: T1, FLI1 (Homo sapiens, UniProt Q01543 1-452); details: protein: recombinant; tags: N-terminal GST; dsDNA, one strand shown
T1 sequence: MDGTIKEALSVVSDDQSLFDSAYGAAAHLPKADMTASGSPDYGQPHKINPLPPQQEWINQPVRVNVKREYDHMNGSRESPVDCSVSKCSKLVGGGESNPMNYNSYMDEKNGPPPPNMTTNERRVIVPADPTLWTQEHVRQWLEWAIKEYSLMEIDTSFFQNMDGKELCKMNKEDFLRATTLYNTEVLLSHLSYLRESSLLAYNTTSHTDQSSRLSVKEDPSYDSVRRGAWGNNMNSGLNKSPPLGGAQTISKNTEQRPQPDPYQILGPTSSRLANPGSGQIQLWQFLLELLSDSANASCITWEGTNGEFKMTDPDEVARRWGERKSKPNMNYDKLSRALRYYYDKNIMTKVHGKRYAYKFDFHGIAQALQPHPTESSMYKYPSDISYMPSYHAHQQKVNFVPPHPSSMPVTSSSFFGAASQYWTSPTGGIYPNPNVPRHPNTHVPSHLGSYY
Method in brief: (§1)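 After expression in yeast as GST fusions, human transcription factors were bound to glutathione beads, DNA-barcoded and mixed with a tag-only sample. The pools were incubated with 200 nmole of a 16-mer random double-stranded DNA library in Tris/NaCl/DTT/glycerol buffer (30 min, room temperature), washed and crosslinked with 0.1% formaldehyde. Proximity ligation with BsaI/T4 ligase ran for 1 h at 37 °C, before PCR amplification and sequencing on an Illumina NextSeq500. Binding signal is a hexamer's read frequency for a factor divided by its frequency for the tag-only sample.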

ELK1 = biological target: T2, ELK1 (Homo sapiens, UniProt P19419 1-428); details: protein: recombinant; tags: N-terminal GST; dsDNA, one strand shown
T2 sequence: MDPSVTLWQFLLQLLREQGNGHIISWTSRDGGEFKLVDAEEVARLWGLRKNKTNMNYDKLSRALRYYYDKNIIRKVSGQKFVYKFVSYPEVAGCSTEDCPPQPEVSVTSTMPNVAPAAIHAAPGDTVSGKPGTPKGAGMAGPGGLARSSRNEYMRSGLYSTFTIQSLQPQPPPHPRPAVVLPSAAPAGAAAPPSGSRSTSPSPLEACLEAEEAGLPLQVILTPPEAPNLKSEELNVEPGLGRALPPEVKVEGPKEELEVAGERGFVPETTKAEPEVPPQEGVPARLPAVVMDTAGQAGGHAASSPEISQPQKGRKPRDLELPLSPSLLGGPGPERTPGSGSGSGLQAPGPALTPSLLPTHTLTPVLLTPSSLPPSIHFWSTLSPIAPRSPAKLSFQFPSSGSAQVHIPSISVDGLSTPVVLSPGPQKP
Method in brief: as §1

GABPA = biological target: T3, GABPA (Homo sapiens, UniProt Q06546 1-454); details: protein: recombinant; tags: N-terminal GST; dsDNA, one strand shown
T3 sequence: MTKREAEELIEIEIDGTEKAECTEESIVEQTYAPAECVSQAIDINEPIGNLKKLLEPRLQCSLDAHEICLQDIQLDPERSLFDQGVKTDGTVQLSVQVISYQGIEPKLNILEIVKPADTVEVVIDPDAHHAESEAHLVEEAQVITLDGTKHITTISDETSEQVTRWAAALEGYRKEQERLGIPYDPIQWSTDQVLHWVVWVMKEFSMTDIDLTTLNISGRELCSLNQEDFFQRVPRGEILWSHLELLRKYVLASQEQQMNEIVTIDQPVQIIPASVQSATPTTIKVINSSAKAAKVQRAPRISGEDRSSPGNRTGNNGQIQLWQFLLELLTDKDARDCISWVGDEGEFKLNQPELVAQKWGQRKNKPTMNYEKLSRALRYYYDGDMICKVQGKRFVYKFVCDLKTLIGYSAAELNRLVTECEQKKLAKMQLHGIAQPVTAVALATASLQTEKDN
Method in brief: as §1

ERG = biological target: T4, ERG (Homo sapiens, UniProt P11308 1-479); details: protein: recombinant; tags: N-terminal GST; dsDNA, one strand shown
T4 sequence: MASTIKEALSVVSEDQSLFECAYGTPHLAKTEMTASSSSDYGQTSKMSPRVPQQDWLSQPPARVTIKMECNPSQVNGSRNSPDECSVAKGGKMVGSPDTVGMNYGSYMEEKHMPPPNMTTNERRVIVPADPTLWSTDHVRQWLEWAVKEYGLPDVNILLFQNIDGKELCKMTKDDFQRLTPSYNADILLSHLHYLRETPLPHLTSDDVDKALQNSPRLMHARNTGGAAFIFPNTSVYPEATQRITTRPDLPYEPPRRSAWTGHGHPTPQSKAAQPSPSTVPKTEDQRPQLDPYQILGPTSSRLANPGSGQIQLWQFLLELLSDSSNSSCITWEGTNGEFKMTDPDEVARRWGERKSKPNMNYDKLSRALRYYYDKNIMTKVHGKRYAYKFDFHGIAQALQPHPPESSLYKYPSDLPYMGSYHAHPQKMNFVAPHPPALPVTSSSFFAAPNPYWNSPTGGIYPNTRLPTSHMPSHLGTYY
Method in brief: as §1

ELF1 = ELF1 (Homo sapiens, UniProt P32519 1-619); details: protein: recombinant; tags: N-terminal GST; dsDNA, one strand shown
Method in brief: as §1

EHF = biological target: T5, EHF (Homo sapiens, UniProt Q9NZC4 1-300); details: protein: recombinant; tags: N-terminal GST; dsDNA, one strand shown
T5 sequence: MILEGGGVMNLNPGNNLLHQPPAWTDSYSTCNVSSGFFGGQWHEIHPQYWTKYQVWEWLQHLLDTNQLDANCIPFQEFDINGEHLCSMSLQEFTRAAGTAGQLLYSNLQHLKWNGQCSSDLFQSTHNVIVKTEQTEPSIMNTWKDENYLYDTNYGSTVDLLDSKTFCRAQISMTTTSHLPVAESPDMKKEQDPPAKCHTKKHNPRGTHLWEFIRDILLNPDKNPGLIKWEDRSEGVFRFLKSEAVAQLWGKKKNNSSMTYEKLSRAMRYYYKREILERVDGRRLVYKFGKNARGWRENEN
Method in brief: as §1

SPI1 = SPI1 (Homo sapiens, UniProt P17947 1-270); details: protein: recombinant; tags: N-terminal GST; dsDNA, one strand shown
Method in brief: as §1

SPIB = SPIB (Homo sapiens, UniProt Q01892 1-262); details: protein: recombinant; tags: N-terminal GST; dsDNA, one strand shown
Method in brief: as §1

ELK3 = biological target: T6, ELK3 (Homo sapiens, UniProt P41970 1-407); details: protein: recombinant; tags: N-terminal GST; dsDNA, one strand shown
T6 sequence: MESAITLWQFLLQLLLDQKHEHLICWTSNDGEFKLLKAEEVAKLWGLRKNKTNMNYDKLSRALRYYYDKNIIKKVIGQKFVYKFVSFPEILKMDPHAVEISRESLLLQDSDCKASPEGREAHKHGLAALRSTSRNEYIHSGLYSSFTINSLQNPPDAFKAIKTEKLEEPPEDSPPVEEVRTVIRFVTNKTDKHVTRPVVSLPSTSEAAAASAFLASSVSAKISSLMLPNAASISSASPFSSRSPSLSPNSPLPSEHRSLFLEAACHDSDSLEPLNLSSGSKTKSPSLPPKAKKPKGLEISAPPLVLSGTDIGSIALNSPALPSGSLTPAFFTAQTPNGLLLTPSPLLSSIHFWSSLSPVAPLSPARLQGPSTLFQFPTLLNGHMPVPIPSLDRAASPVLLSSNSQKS
Method in brief: as §1

FEV = biological target: T7, FEV (Homo sapiens, UniProt Q99581 1-238); details: protein: recombinant; tags: N-terminal GST; dsDNA, one strand shown
T7 sequence: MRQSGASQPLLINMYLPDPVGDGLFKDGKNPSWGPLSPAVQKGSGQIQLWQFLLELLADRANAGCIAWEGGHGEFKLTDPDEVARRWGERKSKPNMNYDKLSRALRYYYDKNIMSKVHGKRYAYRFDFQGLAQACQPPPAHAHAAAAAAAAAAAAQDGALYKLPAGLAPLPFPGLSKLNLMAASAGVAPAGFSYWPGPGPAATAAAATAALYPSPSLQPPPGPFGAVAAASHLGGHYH
Method in brief: as §1

ETV5 = ETV5 (Homo sapiens, UniProt P41161 1-510); details: protein: recombinant; tags: N-terminal GST; dsDNA, one strand shown
Method in brief: as §1

HSF1 = HSF1 (Homo sapiens, UniProt Q00613 1-529); details: protein: recombinant; tags: N-terminal GST; chain copies: 3; dsDNA, one strand shown
Method in brief: as §1

SPIC = biological target: T8, SPIC (Homo sapiens, UniProt Q8N5J4 1-248); details: protein: recombinant; tags: N-terminal GST; dsDNA, one strand shown
T8 sequence: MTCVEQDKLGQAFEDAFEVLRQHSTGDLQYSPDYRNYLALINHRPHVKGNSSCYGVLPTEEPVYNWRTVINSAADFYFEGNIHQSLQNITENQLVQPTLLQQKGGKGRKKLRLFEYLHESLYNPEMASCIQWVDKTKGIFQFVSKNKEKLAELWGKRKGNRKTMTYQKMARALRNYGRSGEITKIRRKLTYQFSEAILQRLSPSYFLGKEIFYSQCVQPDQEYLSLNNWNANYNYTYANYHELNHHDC
Method in brief: as §1

ELF4 = ELF4 (Homo sapiens, UniProt Q99607 1-663); details: protein: recombinant; tags: N-terminal GST; dsDNA, one strand shown
Method in brief: as §1

ELK4 = biological target: T9, ELK4 (Homo sapiens, UniProt P28324-2 1-405); details: protein: recombinant; tags: N-terminal GST; dsDNA, one strand shown
T9 sequence: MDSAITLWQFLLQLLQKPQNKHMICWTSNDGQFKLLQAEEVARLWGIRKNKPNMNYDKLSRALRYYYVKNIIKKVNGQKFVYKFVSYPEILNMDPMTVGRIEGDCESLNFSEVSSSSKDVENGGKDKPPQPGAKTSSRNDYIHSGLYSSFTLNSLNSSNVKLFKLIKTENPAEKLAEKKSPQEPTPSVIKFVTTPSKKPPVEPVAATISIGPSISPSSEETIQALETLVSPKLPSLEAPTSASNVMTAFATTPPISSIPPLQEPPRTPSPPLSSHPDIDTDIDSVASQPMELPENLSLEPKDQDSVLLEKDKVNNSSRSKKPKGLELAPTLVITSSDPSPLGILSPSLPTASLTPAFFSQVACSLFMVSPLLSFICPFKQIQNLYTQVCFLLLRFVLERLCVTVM
Method in brief: as §1

ETV2 = biological target: T10, ETV2 (Homo sapiens, UniProt O00321 1-342); details: protein: recombinant; tags: N-terminal GST; dsDNA, one strand shown
T10 sequence: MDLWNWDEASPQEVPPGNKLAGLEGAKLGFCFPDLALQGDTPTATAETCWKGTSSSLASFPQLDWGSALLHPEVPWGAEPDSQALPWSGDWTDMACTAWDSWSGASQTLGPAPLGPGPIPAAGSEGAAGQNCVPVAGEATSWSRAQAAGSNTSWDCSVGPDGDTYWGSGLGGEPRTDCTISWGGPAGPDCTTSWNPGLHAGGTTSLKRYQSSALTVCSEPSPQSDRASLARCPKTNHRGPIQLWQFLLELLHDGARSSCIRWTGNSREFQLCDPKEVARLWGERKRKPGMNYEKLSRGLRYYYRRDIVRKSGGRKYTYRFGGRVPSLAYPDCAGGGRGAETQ
Method in brief: as §1

ELF3 = biological target: T11, ELF3 (Homo sapiens, UniProt P78545 1-371); details: protein: recombinant; tags: N-terminal GST; dsDNA, one strand shown
T11 sequence: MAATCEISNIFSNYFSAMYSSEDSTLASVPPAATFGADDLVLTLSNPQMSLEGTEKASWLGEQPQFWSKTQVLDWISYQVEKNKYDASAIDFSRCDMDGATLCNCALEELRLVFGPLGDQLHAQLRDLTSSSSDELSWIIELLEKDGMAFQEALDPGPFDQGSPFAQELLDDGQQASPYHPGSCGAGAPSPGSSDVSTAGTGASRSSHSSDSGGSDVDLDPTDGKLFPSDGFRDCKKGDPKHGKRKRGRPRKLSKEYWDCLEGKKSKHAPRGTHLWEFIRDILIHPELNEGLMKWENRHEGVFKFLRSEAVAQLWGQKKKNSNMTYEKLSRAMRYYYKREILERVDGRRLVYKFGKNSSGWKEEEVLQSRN
Method in brief: as §1

CRX = CRX (Homo sapiens, UniProt O43186 1-299); details: protein: recombinant; tags: N-terminal GST; dsDNA, one strand shown
Method in brief: as §1

ETV1 = ETV1 (Homo sapiens, UniProt P50549 1-477); details: protein: recombinant; tags: N-terminal GST; dsDNA, one strand shown
Method in brief: as §1

HSF1, sequence (Q00613 whole entry): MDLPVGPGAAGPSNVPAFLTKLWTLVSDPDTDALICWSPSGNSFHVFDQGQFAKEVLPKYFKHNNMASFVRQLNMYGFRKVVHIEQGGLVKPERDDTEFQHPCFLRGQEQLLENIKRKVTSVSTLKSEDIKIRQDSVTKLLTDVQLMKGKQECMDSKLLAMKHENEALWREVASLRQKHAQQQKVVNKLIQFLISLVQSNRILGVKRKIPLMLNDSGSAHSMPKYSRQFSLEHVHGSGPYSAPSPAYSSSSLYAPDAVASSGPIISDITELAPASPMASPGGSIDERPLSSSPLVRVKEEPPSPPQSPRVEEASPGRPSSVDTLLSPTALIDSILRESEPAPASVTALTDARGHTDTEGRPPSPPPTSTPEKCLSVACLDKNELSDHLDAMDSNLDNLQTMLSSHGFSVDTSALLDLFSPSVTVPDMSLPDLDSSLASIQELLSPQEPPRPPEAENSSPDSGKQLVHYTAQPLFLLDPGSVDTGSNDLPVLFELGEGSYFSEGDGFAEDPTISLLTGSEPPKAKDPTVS
SPIB, sequence (Q01892 whole entry): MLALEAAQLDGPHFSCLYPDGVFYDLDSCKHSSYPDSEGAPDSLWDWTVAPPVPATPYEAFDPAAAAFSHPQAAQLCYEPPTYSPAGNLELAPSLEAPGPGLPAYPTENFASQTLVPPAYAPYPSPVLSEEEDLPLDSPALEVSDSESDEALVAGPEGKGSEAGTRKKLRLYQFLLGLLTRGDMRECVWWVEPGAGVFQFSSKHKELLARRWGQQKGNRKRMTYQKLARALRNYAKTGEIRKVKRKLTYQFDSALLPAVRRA
CRX, sequence (O43186 whole entry): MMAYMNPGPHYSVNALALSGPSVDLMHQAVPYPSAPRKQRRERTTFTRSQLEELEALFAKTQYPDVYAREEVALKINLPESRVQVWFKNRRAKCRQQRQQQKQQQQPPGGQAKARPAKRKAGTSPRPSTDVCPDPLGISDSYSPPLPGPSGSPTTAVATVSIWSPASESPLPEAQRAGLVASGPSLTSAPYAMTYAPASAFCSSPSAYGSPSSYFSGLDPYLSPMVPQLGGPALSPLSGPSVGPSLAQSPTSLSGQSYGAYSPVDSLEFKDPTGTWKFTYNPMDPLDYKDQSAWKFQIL
ELF1, sequence (P32519 whole entry): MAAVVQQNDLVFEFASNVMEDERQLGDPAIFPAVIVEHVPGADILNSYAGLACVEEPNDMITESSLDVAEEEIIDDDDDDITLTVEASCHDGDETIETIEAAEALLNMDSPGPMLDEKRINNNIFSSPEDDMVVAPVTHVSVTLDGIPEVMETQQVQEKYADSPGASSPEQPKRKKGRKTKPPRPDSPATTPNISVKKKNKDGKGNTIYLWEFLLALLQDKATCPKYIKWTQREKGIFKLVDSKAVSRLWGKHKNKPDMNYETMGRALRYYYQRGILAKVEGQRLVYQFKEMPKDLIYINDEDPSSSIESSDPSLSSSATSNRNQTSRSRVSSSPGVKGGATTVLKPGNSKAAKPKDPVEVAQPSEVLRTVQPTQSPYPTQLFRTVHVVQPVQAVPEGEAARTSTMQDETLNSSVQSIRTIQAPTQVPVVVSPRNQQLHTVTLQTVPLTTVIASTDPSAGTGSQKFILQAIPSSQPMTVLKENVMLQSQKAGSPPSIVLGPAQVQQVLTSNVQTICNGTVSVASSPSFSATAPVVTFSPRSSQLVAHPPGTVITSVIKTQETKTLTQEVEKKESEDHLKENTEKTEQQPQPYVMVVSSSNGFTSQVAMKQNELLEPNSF
ELF4, sequence (Q99607 whole entry): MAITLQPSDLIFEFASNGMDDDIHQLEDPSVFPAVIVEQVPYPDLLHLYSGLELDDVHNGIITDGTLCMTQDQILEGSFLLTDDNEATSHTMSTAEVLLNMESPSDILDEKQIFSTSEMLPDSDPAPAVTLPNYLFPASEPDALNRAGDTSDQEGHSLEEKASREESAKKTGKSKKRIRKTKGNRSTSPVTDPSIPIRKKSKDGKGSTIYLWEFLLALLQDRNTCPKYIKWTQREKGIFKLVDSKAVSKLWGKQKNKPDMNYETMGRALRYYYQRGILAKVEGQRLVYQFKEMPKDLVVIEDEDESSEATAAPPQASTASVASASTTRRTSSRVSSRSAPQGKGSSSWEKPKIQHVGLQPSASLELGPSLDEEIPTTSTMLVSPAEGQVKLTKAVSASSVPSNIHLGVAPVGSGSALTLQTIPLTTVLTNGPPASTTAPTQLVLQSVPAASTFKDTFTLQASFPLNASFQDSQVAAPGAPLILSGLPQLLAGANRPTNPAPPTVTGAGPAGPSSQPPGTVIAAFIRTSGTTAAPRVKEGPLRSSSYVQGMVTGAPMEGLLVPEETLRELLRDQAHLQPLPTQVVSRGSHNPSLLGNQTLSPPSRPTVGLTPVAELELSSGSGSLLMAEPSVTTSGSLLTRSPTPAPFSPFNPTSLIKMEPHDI
ETV1, sequence (P50549 whole entry): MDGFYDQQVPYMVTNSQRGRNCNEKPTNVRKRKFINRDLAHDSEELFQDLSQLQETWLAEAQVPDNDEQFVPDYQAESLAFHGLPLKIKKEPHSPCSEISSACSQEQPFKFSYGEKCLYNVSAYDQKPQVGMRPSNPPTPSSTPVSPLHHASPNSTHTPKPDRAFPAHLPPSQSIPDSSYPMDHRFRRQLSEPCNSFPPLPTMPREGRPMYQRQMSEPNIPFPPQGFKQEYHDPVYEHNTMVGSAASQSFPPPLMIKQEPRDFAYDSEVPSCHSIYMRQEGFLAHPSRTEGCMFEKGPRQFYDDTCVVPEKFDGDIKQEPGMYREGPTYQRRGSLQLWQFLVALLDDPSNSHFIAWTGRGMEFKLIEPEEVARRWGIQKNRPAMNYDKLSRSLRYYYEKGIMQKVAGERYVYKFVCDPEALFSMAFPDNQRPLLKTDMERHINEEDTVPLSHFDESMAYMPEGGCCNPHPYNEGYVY
ETV5, sequence (P41161 whole entry): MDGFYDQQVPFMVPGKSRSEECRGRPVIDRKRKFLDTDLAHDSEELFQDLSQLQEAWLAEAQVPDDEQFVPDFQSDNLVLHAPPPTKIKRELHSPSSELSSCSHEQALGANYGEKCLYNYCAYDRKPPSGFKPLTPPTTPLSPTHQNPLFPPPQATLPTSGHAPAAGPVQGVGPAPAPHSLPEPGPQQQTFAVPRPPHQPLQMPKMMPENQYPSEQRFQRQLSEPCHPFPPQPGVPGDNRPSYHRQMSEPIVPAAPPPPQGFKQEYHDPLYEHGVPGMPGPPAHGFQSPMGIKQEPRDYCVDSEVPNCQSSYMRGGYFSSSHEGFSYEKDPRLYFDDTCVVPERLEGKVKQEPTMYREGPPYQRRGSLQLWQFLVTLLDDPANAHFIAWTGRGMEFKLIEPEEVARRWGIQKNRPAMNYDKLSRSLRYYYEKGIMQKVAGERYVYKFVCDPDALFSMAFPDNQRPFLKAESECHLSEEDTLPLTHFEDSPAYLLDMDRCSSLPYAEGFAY

Sequence: CCTTCA
- binding signal (FLI1): 1.49 fold enrichment (6-mer frequency, TF over GST control)
- binding signal (ELK1): 1.43 fold enrichment (6-mer frequency, TF over GST control)
- binding signal (GABPA): 1.46 fold enrichment (6-mer frequency, TF over GST control)
- binding signal (ERG): 1.45 fold enrichment (6-mer frequency, TF over GST control)
- binding signal (ELF1): 1.51 fold enrichment (6-mer frequency, TF over GST control)
- binding signal (EHF): 1.26 fold enrichment (6-mer frequency, TF over GST control)
- binding signal (SPI1): 1.36 fold enrichment (6-mer frequency, TF over GST control)
- binding signal (SPIB): 1.46 fold enrichment (6-mer frequency, TF over GST control)
- binding signal (ELK3): 1.16 fold enrichment (6-mer frequency, TF over GST control)
- binding signal (FEV): 1.48 fold enrichment (6-mer frequency, TF over GST control)
- binding signal (ETV5): 1.45 fold enrichment (6-mer frequency, TF over GST control)
- binding signal (HSF1): 1.36 fold enrichment (6-mer frequency, TF over GST control)
- binding signal (SPIC): 1.31 fold enrichment (6-mer frequency, TF over GST control)
- binding signal (ELF4): 1.42 fold enrichment (6-mer frequency, TF over GST control)
- binding signal (ELK4): 1.69 fold enrichment (6-mer frequency, TF over GST control)
- binding signal (ETV2): 1.49 fold enrichment (6-mer frequency, TF over GST control)
- binding signal (ELF3): 1.4 fold enrichment (6-mer frequency, TF over GST control)
- binding signal (CRX): 1.34 fold enrichment (6-mer frequency, TF over GST control)
- binding signal (ETV1): 1.55 fold enrichment (6-mer frequency, TF over GST control)
